Growth data for 40 compounds are collected here from PubChem BioAssay (NCI).

About 83,000 compounds went through this panel and 20% of them were active in at least one assay; those are over-represented in the sample as a whole.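 Each cell line was grown in a 96-well plate and treated with one concentration of compound for 48 hours. Values below 10 were considered active.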 A number with no mark means an inactive call. The source made the active and inactive calls.

For the assay, the system named is M14 melanoma. Description: NCI-60 one-dose screen, 48 h (100 = growth as untreated, 0 = no growth, -100 = all killed). To be noted: 10 µM unless noted. How it is done: Growth inhibition of the M14 human tumor cell line is measured as a screen for anti-cancer activity. Cells are grown in 96 well plates and exposed to the test compound for 48 hours. Compounds are tested at a single concentration, which is 10^-5 M for most compounds. The reported endpoint is percent growth (GI% or GIPRCNT), where numbers from 0 - 100% represent growth inhibition, and numbers from -100% - 0 represent cell death. For example, a value of 40 represents 60% growth inhibition. A value of 0 means no net growth occurred over the course of the experiment. A value of -40 indicates 40% of cells at the beginning of the experiment died by the end of the experiment. A value of -100 means all cells are dead at the end of the experiment.
NCI-60 Human Tumor Cell Lines Screen was performed using the standard one-dose NCI protocol, which is described in more detail at https://dtp.cancer.gov/discovery_development/nci-60/default.htm.
Compounds with GIPRCNT values below 10 were considered active. Activity score was based on GIPRCNT using the following formula: […]
Score is 0 for GIPRCNT values of 100 or above, 50 for GIPRCNT values of 0, and 100 for GIPRCNT values of -100.
Regarding `O=C(O)C1CCCN1C(=O)OCc1ccccc1` (stereo not given), the growth was 99.1%.

`Clc1ccc(C(SCc2ccccc2)SCc2ccccc2)cc1`: the growth is 88.2%.

As to `Cc1cccc(C)c1NC(=S)/N=C\c1c(O)[nH]c(=O)[nH]c1=O`, the growth is 98.4%.

Turning to `Nc1ncnc(Nc2ccc(C(F)(F)F)cc2)n1`, the growth was 103%.

On to `CCCCCCCCCCCCCCCCOc1ccccc1NC(=O)CC(C)=O`, for which the growth was 109%.

As to `CCOC(=O)/C(C#N)=C\c1c[nH]c2ccccc12`, the growth is 97.1%.

Turning to `CCNCC(C)(C)O`, the growth is 95.5%.

Take `Cc1cc(=O)n(Nc2ccccc2)c(O)c1C#N`: the growth was 99.4%.

For the compound `Nc1cc(F)ccc1[N+](=O)[O-]`, the growth is 94.4%.

As to `Oc1cccnc1CN1CCCC1`, the growth was 112%.

For the compound `CCNC(=O)Oc1ccc[nH]c1=O`, the growth is 102%.

On to `Cc1ccc(C)c(CCO)c1`, for which the growth is 108%.

`CC(=O)[C@@]1(O)CC[C@H]2[C@@H]3CC[C@@H]4CC(=O)CC[C@]4(C)[C@H]3[C@@H](O)C[C@@]21C`: the growth is 93%.

Consider `NC(=S)N/N=C/c1ccc(OC(=O)COc2ccc(Cl)cc2)cn1`, for which the growth is 17.9%.

For `COc1cccc2c1Cc1ccccc1-2`, the growth was 102%.

Regarding `COC(=O)Cc1cc(COC(C)=O)ccc1C`, the growth was 106%.

Take `COC(=O)c1ccc([N+](=O)[O-])c(C)c1`: the growth was 94%.

As to `O=C(OC1CCCC1)c1ccccc1Cl`, the growth is 101%.

For `CCN(CC)CCCC(C)NC(=S)N/N=C(\C)c1ccccn1` (stereo not given), the growth was 37.2%.

As to `O=C(c1ccccc1)c1ccc(-c2ccc(O)cc2)cc1`, the growth is 25.8%.

Regarding `CCN(Cc1ccc(Cl)c(Cl)c1)c1ccc2nc(N)nc(N)c2c1C`, the growth is -70.1% (active).

`CCCC(OC(C)=O)c1ccc2c(c1)OCO2` (stereo not given): the growth was 102%.

In the case of `COc1cc(C(=O)O)c(O)c(C(C)(C)C)c1`, the growth was 105%.

Regarding `NNc1ncnc2nc[nH]c12`, the growth was 48%.

Regarding `O=C(O)c1cc(I)ccc1O`, the growth is 110%.

Take `c1ccc(Oc2c3ccccc3nc3ccccc23)cc1`: the growth is -13.2% (active).

In the case of `Cn1/c(=N\N=C\c2ccccc2OCCO)sc2ccccc21`, the growth is 103%.

Turning to `CCCCNC(=O)c1ccc(OCC)cc1`, the growth is 99.7%.

Turning to `O=S(Cc1ccccc1)/C(=C/NC(=S)Nc1cc(Cl)ccc1Cl)c1ccccc1` (stereo not given), the growth was 96.8%.

On to `CCCOCc1cn[nH]n1`, for which the growth is 106%.

With `Cc1cc(C(=O)NN)c(C#N)c(=O)[nH]1`, the growth is 100%.

Regarding `COc1ccc(Br)c2c1C(=O)CC2`, the growth was 110%.

For the compound `COc1ccc(-c2csc(NC(=O)Nc3nc(-c4ccc(OC)cc4)cs3)n2)cc1`, the growth was 83.6%.

As for `Cc1ccc(N)c(S(=O)(=O)O)c1`, the growth is 101%.

Regarding `CCCNS(=O)(=O)c1ccc(Cl)cc1`, the growth is 101%.

`N#C/C(=C\NC(=S)N=Nc1c(O)[nH]c2ccccc12)c1nc2ccccc2s1`: the growth was 101%.

`O=Cc1ccc(F)cc1`: the growth was 106%.

With `NC(=S)N/N=C/c1ccc(OC(=O)COc2ccccc2)cn1`, the growth is 15%.

`O=c1[nH]c(=O)c2cc(Cl)cc(Cl)c2[nH]1`: the growth is 102%.

Consider `CCCCCCCCCCC(=O)CCCCCCCCCC`, for which the growth was 99.9%.
